Changes are numbered by the printed parent chain.

What all share (test): yeast three-hybrid, YBZ-1, SC-Leu-His + 0.5 mM 3-AT, 4 days
What all share (details): tags: N-Gal4 AD-HA kept; label: inside an RPR1-promoter hybrid RNA with tandem MS2 sites; ssRNA

The target in one experiment is PUM1 PUF domain R4-SRM (Homo sapiens, UniProt Q14671 828-1176, N971S;H972R;Q975M). In a few lines:
(§1)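 The interaction score is the log change in how often each variant appears, from input to selection. Frequencies came from PCR-amplified, Illumina-sequenced repeat regions of Pumilio-1 PUF domain libraries grown in strain YBZ-1 (LexA–MS2 coat fusion, HIS3 reporter) alongside matching RNA elements. Input plates were SC-Leu and selection plates were SC-Leu-His + 0.5 mM 3-AT, each for four days, and the log2 calculation used a pseudocount of 1 where a variant was absent.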

The next experiment concerns the target PUM1 PUF domain R3-RRS (Homo sapiens, UniProt Q14671 828-1176, C935R;Q939S). In a few lines: as §1
A further experiment has as its target PUM1 PUF domain R3-VFY (Homo sapiens, UniProt Q14671 828-1176, C935V;R936F;Q939Y). In a few lines: as §1
Another experiment deals with PUM1 PUF domain R5-EAC (Homo sapiens, UniProt Q14671 828-1176, C1007E;R1008A;Q1011C). In a few lines: as §1
The next experiment deals with PUM1 PUF domain R1-QWK (Homo sapiens, UniProt Q14671 828-1176, S863Q;R864W;Q867K). The essentials:
as §1

The target in a further experiment is PUM1 PUF domain R5-RSQ (Homo sapiens, UniProt Q14671 828-1176, C1007R;R1008S). The essentials: as §1
Another experiment has as its target PUM1 PUF domain R5-RHV (Homo sapiens, UniProt Q14671 828-1176, C1007R;R1008H;Q1011V). The essentials: as §1
For a further experiment, the target named is T1, PUM1 PUF domain R6-IWL (Homo sapiens, UniProt Q14671 828-1176, N1043I;Y1044W;Q1047L).
T1 sequence: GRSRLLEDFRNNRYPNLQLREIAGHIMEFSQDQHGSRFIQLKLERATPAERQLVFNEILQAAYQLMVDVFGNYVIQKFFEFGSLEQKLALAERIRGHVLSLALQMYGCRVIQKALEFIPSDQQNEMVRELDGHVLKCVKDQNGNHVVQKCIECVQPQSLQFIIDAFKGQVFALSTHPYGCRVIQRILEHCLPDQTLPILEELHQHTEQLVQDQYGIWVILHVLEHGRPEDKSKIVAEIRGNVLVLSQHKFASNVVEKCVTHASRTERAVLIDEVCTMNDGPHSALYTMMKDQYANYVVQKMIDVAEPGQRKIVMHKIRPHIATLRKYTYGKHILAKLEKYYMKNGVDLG
In a few lines:
as §1

A further experiment deals with T2, PUM1 PUF domain R6-HHR (Homo sapiens, UniProt Q14671 828-1176, N1043H;Y1044H;Q1047R).
T2 sequence: T1 sequence with I216H, W217H, L220R
In a few lines: as §1

A further experiment addresses PUM1 PUF domain R5-RCV (Homo sapiens, UniProt Q14671 828-1176, C1007R;R1008C;Q1011V). The essentials: as §1

For the sequence “GGCUAGAACUAGUGGAUCCCCCGGCGCCCGGCGGCUCGAGCCCGGGUAAGUGUACAUAGUCUGCAUGCCGCCGGGCGCCAUGCCUGCAGGUCGACUCUAGAAAACAUG”, in the experiment with PUM1 PUF domain R4-SRM, the binding signal was 2.16 log2 enrichment (interaction score).
With “GGCUAGAACUAGUGGAUCCCCCGGCGCCCGGCGGCUCGAGCCCGGGUAAGUGUAAUUAGUCUGCAUGCCGCCGGGCGCCAUGCCUGCAGGUCGACUCUAGAAAACAUG”, the binding signal is 3.9 log2 enrichment (interaction score) with PUM1 PUF domain R3-RRS and 5.89 log2 enrichment (interaction score) with PUM1 PUF domain R3-VFY.
Regarding “GGCUAGAACUAGUGGAUCCCCCGGCGCCCGGCGGCUCGAGCCCGGGUAAGUGUGAAUAGUCUGCAUGCCGCCGGGCGCCAUGCCUGCAGGUCGACUCUAGAAAACAUG”, in the experiment with PUM1 PUF domain R5-EAC, the binding signal is 3.49 log2 enrichment (interaction score).
“GGCUAGAACUAGUGGAUCCCCCGGCGCCCGGCGGCUCGAGCCCGGGUAAGUGUAAAUCGUCUGCAUGCCGCCGGGCGCCAUGCCUGCAGGUCGACUCUAGAAAACAUG”: in the experiment with PUM1 PUF domain R1-QWK, the binding signal is 5.98 log2 enrichment (interaction score).
“GGCUAGAACUAGUGGAUCCCCCGGCGCCCGGCGGCUCGAGCCCGGGUAAGUGUUAAUAGUCUGCAUGCCGCCGGGCGCCAUGCCUGCAGGUCGACUCUAGAAAACAUG”: the results for the binding signal with PUM1 PUF domain R5-RSQ and in the experiment with PUM1 PUF domain R5-RHV were 4.05 log2 enrichment (interaction score) and 5.95 log2 enrichment (interaction score), respectively.
For “GGCUAGAACUAGUGGAUCCCCCGGCGCCCGGCGGCUCGAGCCCGGGUAAGUGUAUAUAGUCUGCAUGCCGCCGGGCGCCAUGCCUGCAGGUCGACUCUAGAAAACAUG”, the binding signal with PUM1 PUF domain R4-SRM is 2.54 log2 enrichment (interaction score).
“GGCUAGAACUAGUGGAUCCCCCGGCGCCCGGCGGCUCGAGCCCGGGUAAGUGUAAAUAGUCUGCAUGCCGCCGGGCGCCAUGCCUGCAGGUCGACUCUAGAAAACAUG”: the binding signal was 1.05 log2 enrichment (interaction score) in the experiment with PUM1 PUF domain R5-RSQ; 3.09 log2 enrichment (interaction score) with PUM1 PUF domain R6-IWL; 5.44 log2 enrichment (interaction score) in the experiment with PUM1 PUF domain R6-HHR; 3.86 log2 enrichment (interaction score) with PUM1 PUF domain R4-SRM; 2.87 log2 enrichment (interaction score) with PUM1 PUF domain R5-RHV; 6.12 log2 enrichment (interaction score) with PUM1 PUF domain R3-VFY.
As to “GGCUAGAACUAGUGGAUCCCCCGGCGCCCGGCGGCUCGAGCCCGGGUAAGUGUCAAUAGUCUGCAUGCCGCCGGGCGCCAUGCCUGCAGGUCGACUCUAGAAAACAUG”, the figures for the binding signal with PUM1 PUF domain R5-RSQ, with PUM1 PUF domain R5-RCV and with PUM1 PUF domain R5-RHV were 4.6 log2 enrichment (interaction score), 2.81 log2 enrichment (interaction score) and 5.74 log2 enrichment (interaction score), respectively.
